This note sets out measurements from PubChem BioAssay (NCATS).

Structures are written as SMILES. Results filed as inconclusive are left out. Activity calls are given as the source filed them. Calls come from the whole dose curve; as a rule, active = well fitted curve in the direction sought with a large enough effect; inconclusive = small, poorly fitted or top-dose-only effect, or another doubt; inactive = no such curve, though single readings can be large; an effect the other way counts as inactive or inconclusive.

Assay [1] can be described thus: P-glycoprotein substrates identified in KB-3-1 adenocarcinoma cell line, qHTS therapeutic library screen (AID 1346986). Note: nearly all actives have a fitted effect of over 60% in size.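 Note: potency is for cytotoxicity meaning loss of cell viability.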 Summed up: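 In 1536-well format, 500 cells/well received pinned compound titrations and were incubated 72 h, 5% CO2. Viability was read by CellTiter-Glo; cytotoxic if AC50 < 10 uM and efficacy >50%.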
The nature of assay [2]: P-glycoprotein substrates identified in KB-8-5-11 adenocarcinoma cell line, qHTS therapeutic library screen (AID 1346987). Note: nearly all actives have a fitted effect of over 65% in size. Summed up:
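Luminescence from CellTiter-Glo, read 5 min after addition, quantified survival of KB-8-5-11 (P-gp-overexpressing) cells exposed to compounds for 72 h. AC50 was derived from concentration-response curves.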
On the technique in general: In qHTS, concentration-response curves come from the screen itself.
Potency is the fitted concentration of half-maximal effect.

In the case of `COc1cc2ncnc(Nc3cccc(I)c3)c2cc1OC`, the Potency in assay [1] was 6.51 µM (active); in assay [2], 5.8 µM (active).
Consider `CN1CCN(c2ccc(-c3cccc(CN4CCOCC4)c3)cc2NC(=O)c2c[nH]c(=O)cc2C(F)(F)F)CC1`, for which the Potency result in assay [1] and in assay [2] was “inactive” throughout.
`Nc1nc(Nc2ccc3c(c2)CCC(N2CCCC2)CC3)nn1-c1cc2c(nn1)-c1ccccc1CCC2` (stereo not given): the Potency in assay [1] was 11.6 µM (active); in assay [2] it was 14.6 µM (active).
On to `CCNC(=O)C#Cc1ccc2c(C(=Nc3ccc(CN(C)C)cc3)c3ccccc3)c(O)[nH]c2c1`, for which the Potency is 0.0517 µM (active) in assay [1] and 0.651 µM (active) in assay [2].
The matching figures for `COc1ccc(C2=NC(c3ccc(Cl)cc3)C(c3ccc(Cl)cc3)N2C(=O)N2CCNC(=O)C2)c(OC(C)C)c1` (stereo not given): “inactive” and “inactive”.
`CC1(C)CCC2(C(=O)OC3OC(COC4OC(CO)C(O)C(O)C4O)C(O)C(O)C3O)CCC3(C)C(=CCC4C5(C)CCC(OC6OCC(O)C(O)C6O)C(C)(C)C5CCC43C)C2C1O` (stereo not given): the outcome in assay [1] and in assay [2] was “inactive [at 9.29 µM]” throughout.
Consider `CC#CCn1c(N2CCCC(N)C2)nc2c1c(=O)n(Cc1nc(C)c3ccccc3n1)c(=O)n2C` (stereo not given), for which the Potency entry in assay [1] and in assay [2] was “inactive” each time.
Consider `COc1ccc(C(=O)O[C@H]2C=COC=C3C=C4C(=O)N(C)C(=S)C(=O)N4[C@@H]32)cc1Oc1cc(C=O)ccc1O`, for which the Potency result in assay [1] and in assay [2] was “inactive” in each case.
Turning to `CO[C@H]1O[C@@H]2O[C@@]3(C)CCC4[C@H](C)CCC([C@H]1C)[C@]42OO3` (stereo not given in full), the Potency result in assay [1] and in assay [2] was “inactive” in each case.
On to `Cc1cccc(N2CCN(C(=O)c3cc(S(=O)(=O)N(C)C)ccc3N3CCCC3)CC2)c1C`, for which the Potency entry in assay [1] and in assay [2] was “inactive” each time.
